Bioassay records: PubChem, National Center for Advancing Translational Sciences (NCATS)
An excerpt weighted towards active compounds, which were near 3.6% of everything screened.
D1 antagonist = blocks dopamine activation of the human D1 receptor | P21728 | activity change, negative = inhibition, % at 10 µM | HEK293 TREx D1 cells, calcium flux, dopamine EC80; hits give low values | 360,000 tested, 3.2% active | AID 504652; in the data active = activity change below about -30%; also: % is scaled to controls: 0 for no effect and ±100 for the full control effect
Target sequence (P21728 whole entry, looked up): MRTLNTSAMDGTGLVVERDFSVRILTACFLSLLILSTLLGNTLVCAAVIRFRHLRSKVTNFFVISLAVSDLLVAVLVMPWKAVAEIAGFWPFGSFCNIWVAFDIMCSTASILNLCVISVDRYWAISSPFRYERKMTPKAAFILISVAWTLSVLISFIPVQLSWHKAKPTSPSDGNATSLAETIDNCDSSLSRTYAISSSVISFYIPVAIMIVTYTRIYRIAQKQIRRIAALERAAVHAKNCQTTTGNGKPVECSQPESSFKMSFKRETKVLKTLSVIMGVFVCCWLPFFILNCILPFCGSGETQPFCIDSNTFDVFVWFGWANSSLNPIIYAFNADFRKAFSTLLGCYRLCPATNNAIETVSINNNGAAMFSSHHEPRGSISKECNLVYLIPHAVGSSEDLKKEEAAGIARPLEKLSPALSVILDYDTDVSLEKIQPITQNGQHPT
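Inducible Hek293 Trex D1 cells (tetracycline, overnight, 30 C). Calcium dye 30–90 min RT. Antagonist mode: EC80 dopamine added after 180 s compound read.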
D1 potentiator = enhances dopamine response at the human D1 receptor. HEK293 TREx D1 cells, calcium flux, dopamine EC20 potentiation. potentiation, % at 10 µM. 360,000 tested, 0.036% active. AID 504651; in the data active = potentiation above about 30%; also: 0% is about no effect
D1 ag = human D1 receptor agonism; HEK293 T-REx D1 cells, calcium flux, agonist mode; 360,000 tested, 1% active; activation, % at 2 µM; also: 0% is about no effect
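Inducible HEK293 T-REx D1 cells, force-coupled to calcium signalling, were plated at 4000 cells/well with tetracycline and held overnight at 30 C. After no-wash calcium dye loading, compound-evoked calcium rise over 180 s flagged agonists.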
TRHR PAM = TRH receptor (human) allosteric enhancement | TRHR cells, fluo-8 calcium fluorescence, EC20 TRH enhancement | P34981 | enhancement, % at 2 µM | 360,000 tested, 0.66% active; in the data active = enhancement above about 30%; also: 0% is about no effect
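Enhancer read-out: after compound pinning and an initial kinetic agonist-mode read, an EC20 of TRH (10 nM final) was injected and fluo-8 calcium signal (Ex 480/Em 530) followed at 1 s/cycle for 100 cycles in TRHR-expressing cells.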
TRHR agonist = agonists of human TRH receptor; 360,000 tested, 0.18% active; TRHR cells, calcium flux fluo-8, FDSS agonist mode; P34981; activation, % at 2 µM; also: 0% is about no effect
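Agonist-mode FDSS calcium read (Ex 480/Em 530, 1 s cycles) in 1536-well TRHR cells with fluo-8 dye, after 10-cycle baseline and 23 nL compound addition; TRH at EC20 (10 nM final) added afterwards for the enhancer phase.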
LDHA block = LDHA (human) enzyme inhibition; purified LDHA, NADH/diaphorase-resazurin fluorescence; hits give low values; activity change, % (values are at about 110 or 230 µM); 480,000 tested, 0.15% active; AID 1347041; in the data active = activity change below about -30%;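 also: plate controls were DMSO wells for no effect and wells without enzyme for full effect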
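Human LDH5 (2 nM) was incubated with 0.06 mM NADH and 0.2 mM pyruvate for 5 min at room temperature in Tris pH 7.4. Remaining NADH was coupled through diaphorase/resazurin, and resorufin fluorescence was read at 0 and 20 min.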
* marks the source's active call; other numbers are inactive results; · = no result shown; ! = not active in a repeat. Rule as the data show it, unless noted: active = activation above about 30%; inactive = the rest.

SMILES | D1 antagonist | D1 potentiator | D1 ag | TRHR PAM | TRHR agonist | LDHA block
COc1cc(F)cc(-c2ccc3c(c2)c(-c2cccs2)c(-c2cc(OC)cc(OC)c2)n3C)c1 | · | -6 | 42* | -1 | 5 | -3
O=C(c1cc2ccccc2o1)N1CCN(Cc2ccc3c(c2)OCO3)CC1 | 11 | -8 | 0 | -1 | -1 | -5
CN(CC(=O)Nc1ccccc1C(F)(F)F)C(=O)c1ccc2c(=O)n3c(nc2c1)CCC3 | -32* | -5 | 3 | 6 | 0 | -1
Cc1ccnc(NC(=O)c2ccc(COc3c(F)c(F)cc(F)c3F)o2)c1 | -1 | -11 | 9 | -4 | -1 | -7
O=C(Nc1ccc(Cl)cc1)c1ccc(-n2cccn2)c([N+](=O)[O-])c1 | -32* | -3 | 19 | -5 | 0 | -5
COc1ccc(N(C)C(=O)CCc2c[nH]c3ccccc23)cc1OC | · | · | · | · | · | 3
CC(=O)Nc1ccc(/C=N/NC(=O)CNS(=O)(=O)c2ccccc2)cc1 | -2 | -1 | 3 | 4 | 0 | -9
Cc1cc(NC(=O)c2c(-c3c(Cl)cccc3Cl)noc2C)n(C)n1 | -50* | -11 | 3 | 13 | 0 | -5
O=C(NCCc1nnc2ccc(SCC(=O)N3CCCC3)nn12)c1ccccc1 | -16 | -2 | 0 | -8 | 0 | -2
N#Cc1nc(-c2ccc(S(=O)(=O)N3CCOCC3)cc2)oc1NCCCn1ccnc1 | · | · | · | · | · | 0
O=[N+]([O-])/C(=C\Nc1ccccc1)S(=O)(=O)c1ccccc1 | -88* | -6 | 2 | -2 | 0 | -8
CCc1ccccc1NC(=O)C1NC(=O)CC1c1ccccc1 (stereo not drawn) | 10 | · | 1 | 8 | 0 | 1
CN1CCN(C(=S)c2ccc(-c3cccc([N+](=O)[O-])c3)o2)CC1 | 0 | -10 | 1 | 1 | -1 | 4
O=C1CC(c2ccccc2)C(C(=O)Nc2ccccc2F)N1 (stereo not drawn) | -32* | -1 | -4 | 3 | 0 | -1
O=C1CC(N2CCC(c3nc4ccccc4o3)CC2)C(=O)N1c1ccc(F)c(Cl)c1 (stereo not drawn) | · | · | · | · | · | 9
c1ccc(Nc2nc3ccccc3n3nnnc23)cc1 | -69* | -4 | 1 | 4 | 1 | -13
COc1cc(C(=O)O)ccc1OCc1c(C)noc1C | · | -2 | 1 | 2 | 1 | -3
COc1ccc(C(=O)C(C)Oc2ccc(C)c(C)c2)cc1 (stereo not drawn) | · | · | · | · | · | 3
COc1c(Cl)cc(Cl)cc1C(=O)Nc1ccc(CN2CCCCC2)cc1 | 0 | 0 | 31* | 10 | -2 | 0
CN(C)c1ccc(NC(=O)Cn2cc3c(n2)CCCC3)cc1 | 9 | -2 | 7 | 7 | 0 | 9
Clc1cc(Cl)c(N/N=C/c2cccc(Cl)c2Cl)c(Cl)c1 | · | · | · | · | · | -21
COc1ccc(OC)c(C(C)NC(=O)CCc2ncc(-c3ccc(F)cc3)o2)c1 (stereo not drawn) | · | · | · | · | · | -21
CN1CCN(c2nc(-c3ccco3)cc(C(F)(F)F)n2)CC1 | -68* | -5 | -1 | -1 | 0 | -6
O=C1CCCN1c1cccc(-c2csc(-c3cccnc3)n2)c1 | · | · | · | · | · | 6
O=C(O)/C=C/c1cccc([N+](=O)[O-])c1 | · | · | · | · | · | -7
SMILES | D1 antagonist | D1 potentiator | D1 ag | TRHR PAM | TRHR agonist | LDHA block
COc1cc(CNCCc2ccccc2)cc(Cl)c1OCc1ccccc1 | 12 | 17 | 40* | 9 | -2 | -2
COc1ccc(NC(=O)C2CCCN(S(=O)(=O)c3c(C)[nH]c(=O)[nH]c3=O)C2)cc1 (stereo not drawn) | -31*! | -4 | 0 | -4 | 1 | 2
Cc1ccc(Cl)cc1Nc1nn2c(=O)c3ccc(C(=O)NCc4ccc(F)cc4)cc3nc2s1 | -33* | -4 | 2 | -1 | -1 | -2
O=C(Nc1ccc(Nc2ccccc2)cc1)c1c(F)c(F)c(F)c(F)c1F | -31* | -12 | 9 | -18 | 2 | 2
c1ccc(CN2CCCNC2)cc1 | · | · | · | · | · | -6
COc1cccc(Oc2coc3cc(OC(=O)c4ccc(F)cc4)ccc3c2=O)c1 | · | · | · | · | · | 8
CCC1CCC(N(C(=O)Cc2nc(-c3cccs3)oc2C)C2CC2)CC1 (stereo not drawn) | · | · | · | · | · | 0
O=C(Nc1cc(S(=O)(=O)N2CCOCC2)ccc1O)c1ccc(NS(=O)(=O)c2ccc(Cl)s2)cc1 | -68* | -12 | -1 | 0 | 0 | -9
O=C(NC1CCCc2ccccc21)c1cccc(Br)c1 (stereo not drawn) | -44* | -2 | 3 | -2 | -1 | -2
Cc1cc(C)cc(Nc2sc(C(=O)c3ccccc3)c(N)c2S(=O)(=O)c2ccccc2)c1 | 10 | -4 | 26 | -5 | 1 | 2
CC(O)CNCc1ccc(-c2cccc(C(F)(F)F)c2)o1 (stereo not drawn) | · | · | · | · | · | 5
COc1ccc(N2CC(C(=O)Nc3c4c(nn3-c3ccccc3)CS(=O)(=O)C4)CC2=O)cc1 (stereo not drawn) | -52* | -7 | 1 | -3 | 0 | 4
O=C(NCc1ccc(F)cc1Cl)C1CCN(S(=O)(=O)N2CCCCC2)CC1 | -18 | -10 | 50* | 3 | 0 | 0
O=C(CSc1nc(-c2ccccc2)[nH]c1-c1ccccc1)Nc1ccc2c(c1)OCO2 | -30* | -5 | 3 | -5 | -1 | 2
O=C(CSc1ncnc2c1sc1cccc(F)c12)NCCN1CCN(Cc2ccccc2)CC1 | · | · | · | · | · | 24
CCOC(=O)c1cc(C)sc1/N=C/C1C(=O)CC(C)(C)CC1=O | -6 | -8 | -2 | -3 | 0 | -2
c1ccc(C(Sc2ncccn2)c2ccccc2)cc1 | · | · | · | · | · | 5
O=C(N/N=C/c1ccccc1)C(=O)N/N=C/c1ccccc1 | -1 | -2 | 1 | 1 | 1 | 0
COc1ccc(CN2CCC(Oc3cc(C(=O)NC4CC4)ccc3OC)CC2)c(O)c1 | -77* | -15 | 4 | 1 | 0 | -3
Cc1ccc(C(=O)CCC(=O)OCC(=O)NNC(=O)c2ccccc2Cl)cc1 | -8 | -4 | 1 | 32* | -1 | -1
CCNC(=S)N1CCN(S(=O)(=O)/C=C/c2ccccc2)CC1 | 5 | -1 | 0 | 40* | -1 | 3
CCCNC(=O)OC[C@H]1O[C@H](CCO/N=C(\C)CCN2CCc3nc(-c4ccccc4)c(-c4ccccc4)cc3C2)C=C[C@@H]1Oc1ccc(OC)cc1 | -15 | -2 | 4 | -2 | 0 | ·
C=C(C)c1cccc(C(C)(C)NC(=O)N2CCN(C)CC2)c1 | 1 | -3 | 1 | -3 | 0 | -4
